Columns and labels:
Experiment in all cases: PBM binding z-score (relative to random genomic background probes); higher = stronger binding; sequences stand for … in GC…GCGATTGACAGCGTAGAATGAAGG
[1] = system: FXR:RXRa (NR concentration 270 nM, RXRa partner concentration 90 nM)
How it was run: (§1)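 Binding buffer was PBS pH 7.4 with 2% milk, 0.02% Triton X-100, 1 mM DTT, 0.2 mg/mL BSA and 0.4 mg/ml salmon testes DNA. In it, ligand-free nuclear receptor dimers were incubated 1 h on custom Agilent 4×180K protein-binding microarrays carrying double-stranded probes. Antibodies against each partner (one per run) detected binding, and z-scores were calculated against random background probes after regression normalization of scanned fluorescence.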

[2] = system: LXRa:RXRa (NR concentration 270 nM, RXRa partner concentration 90 nM)
How it was run: as §1

[3] = system: LXRa homodimer (NR concentration 270 nM)
How it was run: as §1

[4] = system: LXRb:RXRa (NR concentration 270 nM, RXRa partner concentration 90 nM)
How it was run: as §1

[5] = system: LXRb homodimer (NR concentration 270 nM)
How it was run: as §1

[6] = system: PPARa:RXRa (NR concentration 270 nM, RXRa partner concentration 90 nM)
How it was run: as §1

[7] = system: PPARg:RXRa (NR concentration 180 nM, RXRa partner concentration 90 nM)
How it was run: as §1

[8] = system: PPARg:RXRa 270nM:90nM, anti-RXR (NR concentration 270 nM, RXRa partner concentration 90 nM)
How it was run: as §1

[9] = system: PPARg:RXRa 30nM:10nM, anti-RXR (NR concentration 30 nM, RXRa partner concentration 10 nM)
How it was run: as §1

[10] = system: PPARg:RXRa 90nM:30nM, anti-RXR (NR concentration 90 nM, RXRa partner concentration 30 nM)
How it was run: as §1

| Sequence | PBM binding z-score [1] | PBM binding z-score [2] | PBM binding z-score [3] | PBM binding z-score [4] | PBM binding z-score [5] | PBM binding z-score [6] | PBM binding z-score [7] | PBM binding z-score [8] | PBM binding z-score [9] | PBM binding z-score [10] |
| --- | --- | --- | --- | --- | --- | --- | --- | --- | --- | --- |
| TCGAGTAGGTTACCAAGGGGGCATTCAGCTTTCT | 1.44 | 4.34 | 0.768 | 4.55 | 6.02 | 2.95 | 1.48 | 3.04 | 2.18 | 2.74 |
| TCTAGTTGGTCAAGGGTCACACACTCGAAATGCG | 4.17 | 3.76 | 1.25 | 4.01 | 0.821 | 5.27 | 9.83 | 8.51 | 9.9 | 9.97 |
| CGTCCGAGGTCAGCAGGTCAGTGAAAGCGACGTG | 6.67 | 4.61 | 0.517 | 3.78 | 0.00416 | 5.44 | 5.32 | 5.3 | 1.73 | 4.16 |
| ATCTCTAGGTAACAAAGTTCAGTGAATGCCGAAC | 0.948 | 1.9 | 2.1 | 1.27 | 0.958 | 2.12 | 2.01 | 3.09 | 1.01 | 2.42 |
| TCTCAAAGTTCAAAGGTAACGTAAGTATCCACAC | 6.76 | 6.41 | 5.13 | 4.82 | 2.02 | 5.43 | 4.77 | 5.77 | 5.16 | 5.6 |
| CCTCGGAGGACAGAAGGTCGGAGCTGTCCGCTTT | -0.221 | -0.259 | -0.611 | -0.529 | -0.931 | -0.47 | -0.973 | -0.664 | -1.51 | -1.26 |
| ACTATTAGTTGACTTAGGTCAACCGATACGACGC | 1.69 | 2.25 | 1.71 | 2.39 | 1.28 | 2.29 | 1.35 | 1.35 | 0.53 | 0.993 |
| CCAACTAGGTCACGAAAGGTCAAAGTCGAATGAC | 7.46 | 8.21 | 7.89 | 7.27 | 2.78 | 6.63 | 9.92 | 8.01 | 5.92 | 8.18 |
| GCAAGCAGGCCATTTGGGTCACTCAATGACGGGC | 0.00635 | -0.402 | -0.429 | -0.137 | -0.801 | 1.34 | 0.661 | 0.661 | -0.408 | 0.131 |
| TCGAGTAGGTTACCAATGGGGCATTAAGCTTTCT | -0.382 | 1.24 | -0.459 | 0.663 | -1.11 | 0.96 | 0.247 | 1.17 | 1.39 | 1.18 |
| CCGACTGGGGCAAGGTTACCATGACGCACAGCCA | -0.0845 | 0.558 | 0.0292 | 0.445 | -1.06 | 1.87 | 2.78 | 3.14 | 1.24 | 2.47 |
| GCTTGCAGATCAAGGTTAAGAAAGACTAAGCTAA | -0.109 | 0.424 | -0.386 | 0.358 | -0.936 | 1.25 | 0.0724 | 0.872 | 0.0105 | 0.351 |
| CGAACTAGGTCAGAACAGCACAGTGAAGGATGAT | 0.904 | 0.613 | -0.229 | 0.425 | -0.2 | 3.25 | 5.34 | 4.59 | 1.73 | 3.54 |
| ATATGTAGGTTAGCTGGGGTCATTCAAACTAGGC | 5.07 | 5.84 | 3.67 | 5.17 | 1.92 | 5.21 | 5.74 | 5.36 | 2.92 | 4.91 |
| TCATATAAGTAAAGGTGAAAGTCGAACGATATGA | 1 | 1.25 | -0.151 | 1.26 | -0.205 | 2.77 | 1.98 | 2.93 | 3.99 | 3.46 |
| TCTAGCAGGCCAGAGGGTCACTCTAGAGGTACGG | 0.795 | 0.863 | -0.632 | 1.02 | -1.09 | 2.13 | 1.45 | 2.77 | 2.29 | 2.45 |
| TCATATAGGTAATACAGGTGCAAGTCGGCATCTA | 0.658 | 1.85 | 0.544 | 0.742 | 0.358 | 1.45 | 1.07 | 2.35 | 3.75 | 3.08 |
| GGAACGAGGGCAAAGTTGAGAGCATCTGTCGACG | 1.68 | 1.11 | -0.49 | 1.03 | -0.383 | 4.56 | 8.2 | 7.84 | 7.2 | 8.99 |
| CGTCCAAGGTCAAGGTCAGTGGAAGAGACTCGAA | 7.57 | 5.46 | 1.22 | 4.68 | 0.505 | 5.89 | 6.29 | 6.3 | 2.6 | 5.24 |
| CGAATTAGGTCATCCAGGACAGTGAATACATTGA | 4.75 | 3.32 | 0.829 | 2.55 | 0.231 | 5.11 | 7.49 | 6.52 | 3.78 | 6.07 |
| AGAACGGGGGCAATGAGTTGATAGCACGGGTGGC | 2.35 | 2.45 | 0.461 | 4.18 | 6.07 | 3.66 | 2.98 | 4.15 | 2.33 | 3.26 |
| GCTAGTTGGTCAGTAAAAGGTCACAAACCGGTCG | 3.06 | 3.78 | 3.4 | 3.99 | 0.763 | 4.53 | 2.59 | 4.01 | 2.23 | 3.46 |
| CCTACTAGTTGACCATAAGGGCAACCGAAGCTCG | 0.832 | 0.281 | 0.276 | 0.306 | 0.518 | 0.516 | 0.418 | 0.311 | -0.164 | 0.0805 |
| CGTCCAAGGTCATAGGAGGTAAGTGAAGACAGAT | 7.22 | 5.32 | 0.86 | 3.76 | 0.57 | 5.49 | 4.65 | 4.94 | 1.76 | 3.49 |

Source: the supplement of paper PMC6555819
